# In publication PMC5540273 (PLoS ONE, 2017):
# What was measured:
# AAK1 = conditions: concentration: 1 μM, replicates: in singlicate; n = 1
# ABL1-nonphosphorylated = conditions: concentration: 1 μM, replicates: in singlicate; n = 1
# ABL1-phosphorylated = conditions: concentration: 1 μM, replicates: in singlicate; n = 1
# ABL2 = conditions: concentration: 1 μM, replicates: in singlicate; n = 1
# ACVR1B = conditions: concentration: 1 μM, replicates: in singlicate; n = 1
# ACVR1 = conditions: concentration: 1 μM, replicates: in singlicate; n = 1
# ACVR2A = conditions: concentration: 1 μM, replicates: in singlicate; n = 1
# ACVR2B = conditions: concentration: 1 μM, replicates: in singlicate; n = 1
# ACVRL1 = conditions: concentration: 1 μM, replicates: in singlicate; n = 1
# ADCK3 = tested on: T1, ADCK3; conditions: concentration: 1 μM, replicates: in singlicate; n = 1
# T1 construct: gene CABC1
# ADCK4 = conditions: concentration: 1 μM, replicates: in singlicate; n = 1
# AKT1 = conditions: concentration: 1 μM, replicates: in singlicate; n = 1
# AKT2 = conditions: concentration: 1 μM, replicates: in singlicate; n = 1
# AKT3 = conditions: concentration: 1 μM, replicates: in singlicate; n = 1
# ALK = conditions: concentration: 1 μM, replicates: in singlicate; n = 1
# AMPK-alpha1 = tested on: T2, AMPK-alpha1; conditions: concentration: 1 μM, replicates: in singlicate; n = 1
# T2 construct: gene PRKAA1
# YSK4 = tested on: T3, YSK4;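 further: kd values determined as follow-up on hits from a single-replicate KINOMEscan panel screen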
# T3 construct: gene MAP3K19
# 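Wherever %Inh is given: KINOMEscan kinase panel screen.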
SMILES,%Inh (AAK1) [%],%Inh (ABL1-nonphosphorylated) [%],%Inh (ABL1-phosphorylated) [%],%Inh (ABL2) [%],%Inh (ACVR1B) [%],%Inh (ACVR1) [%],%Inh (ACVR2A) [%],%Inh (ACVR2B) [%],%Inh (ACVRL1) [%],%Inh (ADCK3) [%],%Inh (ADCK4) [%],%Inh (AKT1) [%],%Inh (AKT2) [%],%Inh (AKT3) [%],%Inh (ALK) [%],%Inh (AMPK-alpha1) [%],Kd (YSK4) [nM]
CC(C)Oc1ccc2c(-c3ccnc(Nc4ccc(N5CCN(C)CC5)cc4)n3)cnn2n1 [GW696155],90,39,53,14,0,69,0,0,0,20,83,0,0,0,42,41,
c1ccc(-c2cc(-c3c[nH]nc3-c3ccccn3)ccn2)cc1 [GW576604],23,0,0,0,37,0,0,42,0,1,12,0,0,0,14,0,
Cc1ccc(NC(=O)c2ccnc(N3CCN(C)CC3)c2)cc1-c1ccc(C(=O)NCC2CC2)cc1 [GW775604],0,45,0,0,0,0,16,0,0,1,0,0,0,6,0,0,
O=C(NOCC1CC1)c1ccc(F)c(F)c1Nc1ccc(I)cc1Cl,0,0,0,0,0,0,0,0,0,0,0,0,0,0,0,0,
Cn1ccc2ncnc(Oc3ccc(NC(=O)Nc4ccncc4)c(Cl)c3)c21,0,31,3,0,23,0,0,0,4,0,0,9,14,0,0,0,
CN(C1=C(c2ccccc2)C(=O)NC1=O)c1ccccc1 [SB-334860],7,0,0,0,0,1,0,4,0,12,15,0,23,0,0,0,
CCc1ccnc(/C=C/c2n[nH]c3cc(Sc4ccccc4C(=O)NC)ccc23)c1,22,98,89,76,3,0,0,0,0,0,0,0,0,8,11,0,
Cc1cccc(Cn2ccn3c(=O)cc(N4CCOCC4)nc23)c1 [GSK2297542],15,7,0,13,0,0,0,4,6,27,44,0,4,0,36,1,
O=C(c1ccc(-c2cc(-c3c[nH]nc3-c3ccccn3)ccn2)cc1)N1CCOCC1 [GW812171],0,36,29,2,76,0,0,0,0,0,0,5,0,0,5,19,
Cc1cn2c(=O)cc(N3CCOCC3)nc2n1Cc1cccc(Cl)c1Cl [GSK2334006],14,73,63,41,9,18,8,23,0,7,17,0,26,26,6,29,
c1ccc(-c2n[nH]cc2-c2ccnc3ccccc23)nc1 [GW271431],16,14,1,16,79,46,2,75,0,20,24,0,2,0,19,19,
O=C(Nc1n[nH]c2cc(-c3cccc(F)c3)ccc12)C1CC1 [SB-735464],26,64,43,8,10,36,32,50,4,0,0,0,0,19,0,10,310
